This passage reports fluorescence ratio F(max-min)/F0 results from PubChem BioAssay AID624111 (Johns Hopkins Ion Channel Center, 2012).

Screen size: about 4,000 compounds; about 60 (2%) were called active. This is one part of a sample in which actives are shown more often than they occur.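 The calls were made as follows: active = duplicate-averaged calcium fluorescence ratio at least three times the standard deviation of buffer wells, a nonspecific response in parental cells; inactive = the rest.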

The nature of this assay: nonspecific calcium signal in parental HEK293, confirmation, counter-screen for MrgX1 antagonist project, parental HEK293 cells, Fluo-4 calcium flux (AID 624111). The note with it: parental HEK293, Fluo-4 calcium fluorescence, FDSS; at 10 µM.
On to `O=C(CSc1c2c(nc3ccc(Cl)cc13)CCCC2)NCc1ccco1`, for which the fluorescence ratio F(max-min)/F0 entry was “inactive”. In the case of `Cc1ccc(-n2cnc3ncnc(-c4ccccc4)c32)cc1` it was “inactive”; in that of `Cc1ccc(C(C(=O)NC2CCCCC2)N(C(=O)c2csnn2)C2CC2)o1` (stereo not drawn), “inactive”; in that of `COC(=O)c1sccc1NS(=O)(=O)c1ccc(F)cc1F`, “inactive”. In the case of `COCC(C)NC(=O)c1ccc(Cl)c(Cl)c1` (stereo not drawn) it was “inactive”; in that of `C=CCNC(=O)c1csc(-c2ccccc2)n1`, “inactive”; in that of `COc1ccc(S(=O)(=O)N2CCOCC2)c(C)c1C`, “inactive”. The entry for `COc1ccc(OC)c(Nc2nc3ccccc3n3cnnc23)c1` is “inactive”; for `CCOc1ccc(NC(=O)CCNC(=O)c2ccc(Br)cc2)cc1` it is “inactive”. Turning to `CCN(CC)c1ccc2oc(=O)c(C)nc2c1`, the fluorescence ratio F(max-min)/F0 is 0.549 (active).

Consider `CN(CC(=O)Nc1ccccc1Cl)C(=O)COc1cccc2c1OC(C)(C)C2`, for which the fluorescence ratio F(max-min)/F0 result is “inactive”.

In the case of `O=C(COC(=O)C1CCN(S(=O)(=O)c2ccc3c(c2)OCCO3)CC1)Nc1ccccc1OC(F)F`, the fluorescence ratio F(max-min)/F0 entry was “inactive”.

On to `O=C(c1ccc(OC2CCN(C(=O)c3cccnc3)CC2)cc1)N1CCCCCC1`, for which the fluorescence ratio F(max-min)/F0 entry was “inactive”.

Consider `COCCCNC(=O)C1CCN(c2ccc(N3CCOCC3)nn2)CC1`, for which the fluorescence ratio F(max-min)/F0 entry is “inactive”. In the case of `CCOc1ccccc1C1CC(c2ccc(Cl)cc2)Nc2nc(N)nn21` (stereo not drawn) it was “inactive”. The entry for `Cc1nn(C(=O)c2ccoc2C)c(N)c1-c1ccccc1` is “inactive”; for `CC1(C(=O)O)CCC(C(=O)Nc2ccc(Cl)c(Cl)c2)C1(C)C` (stereo not drawn) it is “inactive”; for `O=C1CCCN1CCCNC(=S)Nc1ccc(F)c(Cl)c1` it is “inactive”.

As for `O=C(CN1CCN(c2ccc(Cl)cc2)CC1)N1CCCC1`, the fluorescence ratio F(max-min)/F0 result was “inactive”.

As for `CC(C)CC(=O)N/C(N)=N/c1nc2ccccc2s1`, the fluorescence ratio F(max-min)/F0 result is “inactive”. Turning to `O=c1c2cc(Br)ccc2nc(-c2cccc(Cl)c2)n1O`, the fluorescence ratio F(max-min)/F0 result is “inactive”. The entry for `CC(C)(C)n1c(=O)[nH]c2c(c1=O)CCC2` is “inactive”. In the case of `COc1ccc(-c2cc(C(F)(F)F)nc(S(C)(=O)=O)n2)cc1OC` it was “inactive”; in that of `CCc1cc(=O)oc2cc(C)cc(OCC(=O)N3CCC[C@@H]3C(=O)O)c12`, “inactive”.

Consider `COc1ccc(Nc2nnc(C)c3ccccc23)cc1`, for which the fluorescence ratio F(max-min)/F0 result is “inactive”. The entry for `COc1cccc(CCNC(=O)COc2cccc3c2OC(C)(C)C3)c1` is “inactive”; for `CC(Oc1ccc(F)cc1)C(=O)Nc1ccccc1C(=O)NC1CC1` (stereo not drawn) it is “inactive”; for `Cc1nc(N2CCN(c3ccccn3)CC2)c2c(C)c(C(=O)Nc3ccc(F)c(Cl)c3)sc2n1` it is “inactive”. In the case of `CC(C)CC(=O)NC(=S)NNC(=O)c1cccc([N+](=O)[O-])c1` it was “inactive”.

As for `Cc1ccc(Cc2cnc(N)s2)o1`, the fluorescence ratio F(max-min)/F0 result was “inactive”. `O=C(NC1CCCCC1)C1c2ccccc2C(=O)N1Cc1ccco1` (stereo not drawn): the fluorescence ratio F(max-min)/F0 entry is “inactive”. As for `Cc1cc2ncn(CCCCOc3ccccc3)c2cc1C`, the fluorescence ratio F(max-min)/F0 result is “inactive”. For `O=C(Nc1cccc(Cl)c1)c1cncn1-c1ccc(F)cc1`, the fluorescence ratio F(max-min)/F0 entry is “inactive”. Take `CCN(c1cccc(C)c1)S(=O)(=O)c1ccc(-c2coc(C)n2)cc1`: the fluorescence ratio F(max-min)/F0 result was “inactive”. In the case of `Cc1cccc(Cn2cnc3c(N)c(C)c(C)cc32)c1` it was “inactive”; in that of `COc1ccc(C(=O)NC(=S)NNC(=O)c2c(-c3ccccc3)noc2C)cc1`, “inactive”. The entry for `O=C(Nc1ccc(Cl)cc1)Nc1ccc(Oc2cccnc2)nc1` is “inactive”; for `C=CCSc1nc(Cc2ccc(Cl)cc2)nc2ccccc12` it is “inactive”; for `Clc1ccc(-c2nc3ccccn3c2CN2CCSCC2)cc1` it is “inactive”. In the case of `Cc1cccn2c(=O)c(/C=C3\SC(=S)N(CC(C)C)C3=O)c(NCCCOC(C)C)nc12` it was 0.164 (active); in that of `CCNC(=O)c1c(O)c2cccc3c2n(c1=O)CC3`, “inactive”; in that of `CCN(C(=O)CSc1nnc2ccccn12)C1CCS(=O)(=O)C1` (stereo not drawn), “inactive”. Take `O=C1CCCc2c1nc(-c1cccc(Cl)c1)n2O`: the fluorescence ratio F(max-min)/F0 entry was “inactive”. In the case of `CCCc1[nH]nc2c1C(c1ccc(Br)s1)C(C#N)=C(N)O2` (stereo not drawn) it was “inactive”; in that of `C=CCOc1cccc(C2C(C(=O)c3ccc(C)o3)=C(O)C(=O)N2c2nnc(C)s2)c1` (stereo not drawn), “inactive”; in that of `O=C(COc1ccc(Cl)cc1)NC(=S)Nc1ccccc1N1CCOCC1`, “inactive”. The entry for `N=C(N)SCc1cccc2ccccc12` is “inactive”; for `CC(C)CNc1ncnc2c1cnn2Cc1ccc(Cl)cc1` it is “inactive”. Turning to `Cc1cc(Nc2cc(N3CCN(C)CC3)nc(Sc3ccc(NC(=O)C4CC4)cc3)n2)n[nH]1`, the fluorescence ratio F(max-min)/F0 result is “inactive”. The entry for `O=C(COC(=O)c1ccc(NS(=O)(=O)c2cccs2)cc1O)Nc1ccc(F)cc1` is “inactive”; for `CCOc1cc(-c2conc2N)cc(OCC)c1OCC` it is “inactive”; for `Cc1ccc2nc(-c3ccc(NC(=O)c4cccnc4)cc3)oc2c1` it is “inactive”. In the case of `O=C(Nc1ccc(Br)cc1F)C1CC(=O)N(C2CCCCC2)C1` (stereo not drawn) it was “inactive”; in that of `COc1ccc(C(=O)NC(=S)NNC(=O)CCc2ccccc2)cc1`, “inactive”; in that of `Cc1ccc(S(=O)(=O)N(C)c2nc3ccccc3n3c(C(C)C)nnc23)cc1`, “inactive”. The entry for `Cc1nn(-c2ccccc2)c(C)c1NC(=O)COc1ccc(Cl)cc1Cl` is “inactive”.

As to `Cc1cc2oc3ccc(NCCC4CCCN4C)cc3c(=O)c2cc1C` (stereo not drawn), the fluorescence ratio F(max-min)/F0 entry is “inactive”. Take `FC(F)Oc1ccc(NC(=S)NCc2ccco2)cc1Cl`: the fluorescence ratio F(max-min)/F0 entry is “inactive”. In the case of `CC(C)(C)Nc1c(-c2cccs2)nc2ccccn12` it was “inactive”; in that of `O=C(C1CCN(S(=O)(=O)c2cnc[nH]2)CC1)N1CCN(Cc2ccc3c(c2)OCO3)CC1`, “inactive”; in that of `O=C(CSc1nncn1-c1cccnc1)N1CCOCC1`, “inactive”. With `Cc1ccc2c(C)c(C(=O)N(C)CCC3CCCCO3)oc2c1C` (stereo not drawn), the fluorescence ratio F(max-min)/F0 result is “inactive”.

`Cc1cc(Br)ccc1NC(=O)c1cnc(N2CCN(c3ccccn3)CC2)c2ccccc12`: the fluorescence ratio F(max-min)/F0 result is “inactive”. `CC(C)NC(=S)Nc1cccc2cnccc12`: the fluorescence ratio F(max-min)/F0 entry is “inactive”.

With `CCC(C)c1ccccc1N1CC(C(=O)N2CCN(S(=O)(=O)c3ccc(F)cc3)CC2)CC1=O` (stereo not drawn), the fluorescence ratio F(max-min)/F0 entry is “inactive”.

On to `Clc1ccc(C=NC23CN4CN(CN(C4)C2)C3)cc1`, for which the fluorescence ratio F(max-min)/F0 entry is “inactive”. Regarding `COc1ccc(C(=O)NC(=S)NC2CCCCC2)cc1`, the fluorescence ratio F(max-min)/F0 entry is “inactive”. In the case of `Cc1c(C(=O)N2CCCc3ccccc32)sc2nc(-c3ccccc3)cn12`, the fluorescence ratio F(max-min)/F0 entry is “inactive”. The entry for `COC(=O)Cc1cc(=O)n(-c2nc3ccccc3s2)[nH]1` is “inactive”; for `COc1cc(C)c(C)cc1S(=O)(=O)N1CCCc2ccccc21` it is “inactive”. The figure for `CCc1ccc2nc3sc(C(=O)Nc4nnc(CC)s4)c(N)c3cc2c1` is 0.589 (active); for `O=C(Nc1ccccc1)c1nnsc1S(=O)(=O)c1ccc(Cl)cc1` it is “inactive”. The entry for `OCc1ccc(OCCCOc2cccc3cccnc23)cc1` is “inactive”.
